Assay results taken from the supplement of paper PMC6555819.

system: LXRb:RXRa (NR concentration 270 nM, RXRa partner concentration 90 nM); assay: PBM binding z-score (relative to random genomic background probes); higher = stronger binding; sequences stand for … in GC…GCGATTGACAGCGTAGAATGAAGG
Experimental: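 Protein-binding microarray (Agilent 4x180K custom design, double-stranded 60-nt probes: 5' GC cap, 34-nt variable region, 24-nt constant primer region; full probe sequence given). Purified or IVT nuclear receptor:RXRα heterodimers (3:1 NR:RXRα, mostly 270:90 nM) or homodimers were incubated for 1 h in PBS with 2% milk and no ligand, then detected with Alexa488 antibodies. Fluorescence from o1-orientation probes (~5 replicates averaged) was converted to z-scores against 500 random hg19 background probes. Variable regions are seed direct-repeat (DR0–DR5) sites, all their single-nucleotide variants and half-site ablations.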

Sequence | PBM binding z-score
CGTCAAAGTTCAAGGTCACGTAACAGAAAGCAGC | 5.52
AATACAGGGTCATCGTACGCCAGAGTACGCACAG | 4.92
CCTAGTTGGTCAAGGTCACATACGCTATAGGTAC | 3.56
CGTCCGAGGTCATAGGAGGTCAGTGAAGACAGAT | 6.8
CGAACGAGGTCATCCAGGACAGTGAATACATTGA | 5.42
CCTACTGGGCCACGAAAGGCCATTGATTCAGTGA | -0.37
GGAACGAGGGCATTCGAGTTCATAGCATGGCGAT | 3.44
TGTCAAAGTTCAAAGGTGACGTAAGTATCCACAC | 5.06
GATACAGGGTCGGCTAGAGGCCAGAGTATGGAAA | 0.129
AATACAGGGTCATCTTAGGCCAGAGTACGCACAG | 5.12
AGTCAAAGTTGAGGACGAGGTAACGTAAAGCACG | -0.0986
CGAACGAGGTCAAAGGACAGTGAAAGGCGACGTA | 4.81
CCTTACGGGTCACGAGGTCATAGCACGACGAGCG | 5.05
TCTGCTAGGTCAACGATGGTCAGTTAATCTGCTA | 1.72
CCAACTAGGTCAAAGGACAGTGAAAGGCGACGTA | 1.91
CCTTACGGGTAACGAGGTTATAGCACGACGAGCG | 0.414
CGAACTAGGTCATTGACAGGACAATGAATAGTAA | 2.47
CCTTACGGGTCCCTCCAGGTTATAGCATCGGAGT | -0.459
ATCGAAAGGTCGAAGGTGCGTATACCCACCCGAA | 2.33
TCTTGTAGATCAACAGGAGGTTAATAAAGATCGA | 1.49

Sequence | PBM binding z-score
CAAACTAGGTCACGAGAGGTCAAAGTCGAATGAC | 7.33
GCTGCTAGGTCAACTGATGGTCATCTAAAGCTCG | 2.18
ATCGAAAGGTCGAAGGTGAGCATACCCACCCGAA | 2.79
GCTAGTTGGTCAGTAAAATGTCACACACCGGTCG | -0.14
GCTGCTAGGTCAACTGATGGCCAGCTAAAGCTCG | 1.66
CCTCGGAGGACAGAAGGTCAAAGCTGTCCGCTTT | 3.1
AGTCAAAGTTTATCTAGGTAACGTAAGATATGCT | 0.175
TAGCCTAGGTCATACAGGGGCCAGTATAGAAAGC | 2.48
AGAATGAGGTTAAACGTAGATCAGGGAAGAAAGT | 2.42
GATACAGGGTCAAGGTCAGAGTACGCGTATTGAT | 4.85
CGAACTAGGTCTAAGGACAGTGAAAGGCGACGTA | -0.844
ACTCGGAGGACAAAGGTCAGGGCTACGCCAGTGA | 3.29
TATCAAAGTTCAAAGGTAACGTAAGTATCCACAC | 4.98
CACACTAGGTCACAGAGGTCAAAGTCCGTGCGTA | 6.24
CCTGCTAGGTCATGGTCAGCGAATCTACAGTATG | 1.54
CGAACAAGGTCACCAGGACAGTGAAGAGGTTGGA | 4.28
ATCGAAAGGTCGACGCGGTGAGTATACACCGTTT | 2.25
ACTTACGGCTCAACGAGGTTATAGCACGCGTATA | 0.741
TGTATGAGGTTAAAGATCAGGGAACGTGGCGTCG | 2.16
TAGCCTAGGTTATGGGCCAGTATACCACGCGAAC | 0.13
